Screening data (PubChem BioAssay)
Cycloheximide cs = Cycloheximide Counterscreen for Small Molecule Inhibitors of Shiga Toxin | cell reporter, cycloheximide protein synthesis inhibition counterscreen | actives 12% (n = 300,000) | max response, %; in the data active = max response mostly above about 13%, no sharp cut-off; inactive = mostly below about 14%; also: read at 38.3 µM for the half of the compounds with a filed dose; 0% is about no effect
NS1 function inh = qHTS Assay for Inhibitors of Influenza NS1 Protein Function; Potency, µM (doses to about 46.1 µM), inactives show at the highest dose activity, positive = more growth; actives 0.4% (n = 270,000); calls by dose curve; also: potency is read from the fitted curve at half-maximal effect; actives are rising curves; nearly all actives have a fitted effect of over 50% in size
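Compounds were scored for reversing the slow growth caused by influenza A NS1 in S. cerevisiae, measured by optical density at 600 nm. Assay medium contained 2% galactose at pH 6.0; NS1-free yeast of the same strain were the positive control.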
Pf growth 48h = Primary qHTS for delayed death inhibitors of the malarial parasite plastid, 48 hour incubation. Potency, µM (top dose mostly 28.7 µM), for the others: at the highest dose activity change, negative = inhibition, hits mostly inhibitors. actives 5.9% (n = 310,000). P. falciparum luciferase growth in erythrocytes, 48 h; also: potency is read from the fitted curve at half-maximal effect; % is scaled to controls: 0 for no effect and ±100 for the full control effect
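Growth was read as firefly luciferase luminescence after a 48 h, 37 C, 5% CO2 exposure of compounds to reporter-bearing P. falciparum cultures (0.1% parasitemia, 2% hematocrit final) in Albumax-supplemented RPMI 1640.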
Sm TGR inh = qHTS Assay for the Inhibitors of Schistosoma Mansoni Peroxiredoxins | Schistosoma mansoni thioredoxin glutathione reductase (TGR), Q962Y6 | purified TGR, DTNB reduction, TNB absorbance 405 nm | Potency, µM (doses to about 114 µM), for the others: top-dose activity change, negative = inhibition, usual class: inhibitors | actives 3% (n = 360,000); also: potency is read from the fitted curve at half-maximal effect; % is scaled to controls: 0 for no effect and ±100 for the full control effect; nearly all actives have a fitted effect of over 60% in size
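First, TGR (20 nM dispensed) and NADPH were mixed with compound. Second, a 15 min room-temperature incubation followed. Third, further NADPH and then DTNB were added to start the reaction. Finally, TNB absorbance was monitored kinetically.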
Shiga inhibitor = A qHTS for Small Molecule Inhibitors of Shiga Toxin. Vero cells, Shiga toxin protein synthesis inhibition reporter. inhibition, % at 38.7 µM. actives 9.2% (n = 290,000); in the data active = inhibition mostly above about 28%, no sharp cut-off; inactive = mostly below about 43%; also: 0% is about no effect
Pf growth 96h = Primary qHTS for delayed death inhibitors of the malarial parasite plastid, 96 hour incubation; P. falciparum luciferase reporter growth, 96 h; Potency, µM (highest dose often 28.7 µM), for the others: at the highest dose activity change, negative = inhibition, most hits filed as inhibitors; actives 6.9% (n = 320,000); AID 504834, 2011; also: potency is read from the fitted curve at half-maximal effect; % is scaled to controls: 0 for no effect and ±100 for the full control effect
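Cell-based qHTS: luciferase-tagged P. falciparum in erythrocytes (2% hematocrit, 0.05% parasitemia final) incubated with compounds for 96 hours, 37 C, 5% CO2; luciferase detection reagent then added and luminescence measured.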
* hit, by the source's call; [ ] = another dose, or the depositor's remark. The list is not random: actives were taken first. Their share in the collection is about 21%. Unless noted, calls follow the shape of the dose curve; as a rule, active = well fitted curve in the direction sought with a large enough effect; inconclusive = small, poorly fitted or top-dose-only effect, or another doubt; inactive = no such curve, though single readings can be large; an effect the other way counts as inactive or inconclusive.

`O=C(NCC(c1ccco1)N1CCN(c2ccccc2)CC1)C(=O)NC1CC1` (centres undefined) gave Pf growth 48h inconclusive, Sm TGR inh -18.1% and Pf growth 96h 23.8%.
`NS(=O)(=O)c1cc(C(=O)OCC(=O)Nc2ccc(N3CCCCC3)cc2)ccc1Cl` gave Cycloheximide cs 13.2*, NS1 function inh -0.6%, Pf growth 48h 43.4%, Sm TGR inh 6.3%, Shiga inhibitor 6.5 and Pf growth 96h 42.8%.
Screening O=C(Nc1nc2ccccc2[nH]1)c1ccc([N+](=O)[O-])cc1 returned Cycloheximide cs 28.2*, Pf growth 48h inactive, Sm TGR inh -3.6%, Shiga inhibitor 91.6* and Pf growth 96h inconclusive.
Cc1cc(N)c2ccccc2[n+]1CCCCCCCCCC[n+]1c(C)cc(N)c2ccccc21 was read as NS1 function inh -51.2%, Pf growth 48h 0.181µM* and Pf growth 96h -99.9%[12.8 µM].
For Cc1ccc(C(=O)N2CCOCC2)cc1S(=O)(=O)N1CCOCC1 the results were Cycloheximide cs -3.4, NS1 function inh 17.9%, Pf growth 48h 29.0%, Sm TGR inh -32.6%, Shiga inhibitor -5.1 and Pf growth 96h inconclusive.
Screening COc1ccc(/C=C/C(=O)NC(=S)N2CCN(c3ccccc3OC)CC2)cc1 returned Cycloheximide cs 20.3*, NS1 function inh 11.2%, Pf growth 48h -11.1%, Sm TGR inh 15.3%, Shiga inhibitor 21.5 and Pf growth 96h -24.0%.
`O=S(=O)(c1cccc(C(F)(F)F)c1)N1CCN(C(=S)NCc2ccco2)CC1` gave Cycloheximide cs -1.7, NS1 function inh -7.1%, Pf growth 48h 4.65µM*, Sm TGR inh -5.5%, Shiga inhibitor 0.6 and Pf growth 96h 2.33µM*.
Screening Cc1occc1C(=O)NCc1cccc(CNC(=O)c2ccoc2C)c1 returned Cycloheximide cs -0.9, NS1 function inh -8.1%[9.22 µM], Pf growth 48h 4.6%, Sm TGR inh 39.8µM*, Shiga inhibitor 14.0 and Pf growth 96h 2.3%.
O=C(COc1ccc(Br)cc1)N1CCOCC1 was read as Cycloheximide cs 17.8, NS1 function inh 1.6%, Pf growth 48h 22.9%, Sm TGR inh 1.3%, Shiga inhibitor 21.7 and Pf growth 96h inconclusive.
Screening CCOC(=O)c1c(NC(=O)CSc2cn(CCNC(=O)c3ccc(OC)cc3)c3ccccc23)sc2c1CCCC2 returned Sm TGR inh 8.7%.
NC(=O)CSc1nc(N)c2c3c(sc2n1)CCCCC3 was read as Cycloheximide cs 20.7*, NS1 function inh 11.4%, Pf growth 48h 45.0%, Sm TGR inh -0.5%, Shiga inhibitor 38.8 and Pf growth 96h 37.0%.
For CCCS(=O)(=O)N1CCN=C1SCc1cccnc1 the results were Cycloheximide cs 12.0, Pf growth 48h inconclusive, Sm TGR inh -0.1%, Shiga inhibitor 23.3 and Pf growth 96h inconclusive.
`Cc1cc(Cl)ccc1NC(=O)CN1C(=O)COc2ccc(S(=O)(=O)Nc3ccccc3)cc21` gave Sm TGR inh 6.3%.
Screening COC(=O)c1cc(OC)c(OC)cc1NC(=S)NC(=O)c1ccco1 returned Cycloheximide cs 6.9, NS1 function inh 0.5%, Pf growth 48h 22.0%, Sm TGR inh 11.2µM*, Shiga inhibitor 5.5 and Pf growth 96h 50.2%.
For Cc1ccc(Cl)cc1NC(=O)c1ccc2snnc2c1 the results were Sm TGR inh 1.3%.
`OCCNNC(=S)NC1CC2C=CC1C2` (centres undefined) gave Cycloheximide cs 4.6, NS1 function inh 2.1%, Pf growth 48h 1.3%, Sm TGR inh -3.5%, Shiga inhibitor 29.3 and Pf growth 96h 22.0%.
`CCCc1c(-c2ccc(O)cc2)nn(-c2ccc(O)cc2)c1-c1ccc(O)cc1` gave Cycloheximide cs -10.4, NS1 function inh -39.9%, Pf growth 48h 18.4%, Sm TGR inh 0.0%, Shiga inhibitor -17.1 and Pf growth 96h 8.2%.
